Results on twelve compounds are retold here after PubChem BioAssay (NCATS).

The subject of assay [1] is Zika virus NS2B-NS3 protease (unlinked complex). Nature of the assay: Primary screen GU Rhodamine qHTS for Zika virus inhibitors: Unlinked NS2B-NS3 protease assay (AID 1347159). Note: nearly all actives have a fitted effect of over 60% in size. The method in brief:
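Buffer 10 mM Tris-HCl pH 8.0, 0.01% Tween 20. Unlinked protease 25 nM; compound preincubation 15 min, RT, protected from light. Substrate Rhod110, 1.5 microM; ~15% conversion in 15 min.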
Background: Quantitative high-throughput screening tests each substance at several concentrations.

Assay [2] concerns Zika virus NS2B-NS3 protease (linked construct). As to the kind of experiment: Primary screen NINDS Rhodamine qHTS for Zika virus inhibitors (AID 1347160). Note: nearly all actives have a fitted effect of over 55% in size. The method in brief:
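Aprotinin served as in-plate control. Conditions: 25 nM linked NS2B-NS3, pH 8.0 Tris buffer, titrated compounds, 15 min preincubation and 15 min reaction with 1.5 microM Rhod110 substrate at room temperature.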

SMILES strings stand for the structures. Records with an inconclusive call do not appear. Entries that show only a call come without a potency. Calls of active or inactive are those of the source. Calls come from the whole dose curve; as a rule, active = well fitted inhibition curve with a large enough effect; inconclusive = small, poorly fitted or top-dose-only effect; inactive = no such curve, though single readings can be large or run the other way.

As for `COc1ccc(CC2NCCc3c2[nH]c2ccc(C)cc32)cc1OC` (centres undefined), the Potency result in assay [1] and in assay [2] was “inactive” throughout.
For `Cc1cc(Cl)ccc1COc1ccnn1-c1cc(C(=O)O)ccn1`, the Potency result in assay [1] and in assay [2] was “inactive” each time.
Regarding `CO[C@H]1C[C@@H]2CC[C@@H](C)[C@@](O)(O2)C(=O)C(=O)N2CCCC[C@H]2C(=O)O[C@H]([C@H](C)C[C@H]2CC[C@@H](OP(C)(C)=O)[C@H](OC)C2)CC(=O)[C@H](C)/C=C(\C)[C@@H](O)[C@@H](OC)C(=O)[C@H](C)C[C@H](C)/C=C/C=C/C=C/1C`, the Potency entry in assay [1] and in assay [2] was “inactive” each time.
Regarding `CC12CCC3c4ccc(O)cc4CCC3C1CC(OC1OC(C(=O)O)C(O)C(O)C1O)C2O` (centres undefined), the Potency result in assay [1] and in assay [2] was “inactive” throughout.
With `CCCCNc1ccc(-c2ccc(CN3CCOCC3)cn2)c(NC2CCC(O)CC2)c1` (centres undefined), the Potency result in assay [1] and in assay [2] was “inactive” each time.
Consider `COC(=O)CC(O)C1OC(c2ccccc2)C(O)C1O` (centres undefined), for which the Potency entry in assay [1] and in assay [2] was “inactive” throughout.
Take `CN(c1ccccc1CNc1nc(Nc2ccc3c(c2)CC(=O)N3)ncc1C(F)(F)F)S(C)(=O)=O`: the Potency result in assay [1] and in assay [2] was “inactive” throughout.
As for `CC(=O)NC[C@H]1CN(c2ccc(N3CCN(C(=O)CO)CC3)c(F)c2)C(=O)O1`, the Potency entry in assay [1] and in assay [2] was “inactive” in each case.
For `CC1=CC(=O)CC(C)(C)[C@@]1(O)CC[C@@H](C)O[C@@H]1O[C@H](CO)[C@@H](O)[C@H](O)[C@H]1O`, the Potency entry in assay [1] and in assay [2] was “inactive” each time.
As to `Cc1ccc(-c2c(C(=O)CF)n(CCCO)c3ncnc(N)c23)cc1`, the Potency entry in assay [1] and in assay [2] was “inactive” throughout.
For `Cn1nc(C(C)(C)C)cc1C(=O)NC(Cc1cccc(Cl)c1)C(=O)NCC#N` (centres undefined), the Potency result in assay [1] and in assay [2] was “inactive” each time.
As for `C[C@H]1C(=O)N2c3ccccc3[C@@]3(O)C[C@@H]4C(=O)N[C@](C)(c5nc6ccccc6c(=O)n54)N1[C@@H]23`, the Potency entry in assay [1] and in assay [2] was “inactive” each time.
